Measurements taken from the supplement of paper PMC9446081.
± gives the standard deviation of the averaged measurements.

Columns and labels:
Assay in all cases: relative enzymatic activity vs untreated control (fraction); higher = less inhibition
Settings in all cases: 100 µM; incubation time: 2 h at 37 C
DNA gyrase = system: DNA gyrase
Experimental: (§1)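 In vitro enzymatic inhibition assays (ProFoldin kits) for 12 purified essential E. coli enzymes or complexes, each treated with 218 active antibacterial compounds at 100 µM for 2 h at 37°C. Read-outs were fluorescence or absorbance (phosphate detection, dye binding), converted to activity via standard curves and expressed relative to untreated DMSO controls.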

DNA helicase = DNA helicase (UniProt P0ACB1)
Experimental: as §1

DNA ligase = DNA ligase (UniProt B1XA82)
Experimental: as §1

DNA polymerase = DNA polymerase (UniProt P10443)
Experimental: as §1

DNA primase = DNA primase (UniProt P0ABS7)
Experimental: as §1

GlmU = GlmU (UniProt A7ZTU1)
Experimental: as §1

Guanlyate kinase = Guanlyate kinase (UniProt Q0TBG1)
Experimental: as §1

MurA = MurA (UniProt Q3YX52)
Experimental: as §1

MurD = biological target: T1, MurD (UniProt P14900)
T1 sequence (whole entry): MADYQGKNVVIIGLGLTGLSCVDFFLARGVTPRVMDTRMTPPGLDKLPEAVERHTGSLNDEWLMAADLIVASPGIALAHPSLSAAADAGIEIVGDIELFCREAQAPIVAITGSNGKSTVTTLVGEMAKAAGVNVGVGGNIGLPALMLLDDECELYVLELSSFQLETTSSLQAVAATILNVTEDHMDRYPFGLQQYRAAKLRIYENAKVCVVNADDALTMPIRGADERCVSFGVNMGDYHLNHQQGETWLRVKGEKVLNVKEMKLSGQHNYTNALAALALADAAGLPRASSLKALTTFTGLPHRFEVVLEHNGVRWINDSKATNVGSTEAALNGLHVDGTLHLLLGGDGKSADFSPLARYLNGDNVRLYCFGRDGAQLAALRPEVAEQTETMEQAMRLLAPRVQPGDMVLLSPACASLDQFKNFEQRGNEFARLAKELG
Experimental: as §1

MurF = biological target: T2, MurF (UniProt P11880)
T2 sequence (whole entry): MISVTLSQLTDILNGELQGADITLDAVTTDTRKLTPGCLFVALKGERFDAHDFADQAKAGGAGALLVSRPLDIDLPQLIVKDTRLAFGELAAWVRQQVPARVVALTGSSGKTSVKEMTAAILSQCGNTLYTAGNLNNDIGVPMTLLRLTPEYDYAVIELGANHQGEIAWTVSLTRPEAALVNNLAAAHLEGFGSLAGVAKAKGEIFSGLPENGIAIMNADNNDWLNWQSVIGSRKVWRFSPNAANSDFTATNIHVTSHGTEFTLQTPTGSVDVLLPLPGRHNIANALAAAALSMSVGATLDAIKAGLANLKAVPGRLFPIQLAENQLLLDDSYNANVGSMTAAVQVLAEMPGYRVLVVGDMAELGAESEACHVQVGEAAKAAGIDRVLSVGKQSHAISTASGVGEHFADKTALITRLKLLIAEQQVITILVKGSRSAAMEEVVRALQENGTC
Experimental: as §1

RNA polymerase = system: RNA polymerase
Experimental: as §1

Guanlyate kinase, sequence (Q0TBG1 whole entry): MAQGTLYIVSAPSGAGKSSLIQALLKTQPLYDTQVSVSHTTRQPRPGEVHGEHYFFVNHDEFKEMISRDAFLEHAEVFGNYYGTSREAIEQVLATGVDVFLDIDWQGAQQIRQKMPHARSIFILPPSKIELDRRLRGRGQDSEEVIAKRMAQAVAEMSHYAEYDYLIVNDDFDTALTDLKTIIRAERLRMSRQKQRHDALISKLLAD
DNA helicase, sequence (P0ACB1 whole entry): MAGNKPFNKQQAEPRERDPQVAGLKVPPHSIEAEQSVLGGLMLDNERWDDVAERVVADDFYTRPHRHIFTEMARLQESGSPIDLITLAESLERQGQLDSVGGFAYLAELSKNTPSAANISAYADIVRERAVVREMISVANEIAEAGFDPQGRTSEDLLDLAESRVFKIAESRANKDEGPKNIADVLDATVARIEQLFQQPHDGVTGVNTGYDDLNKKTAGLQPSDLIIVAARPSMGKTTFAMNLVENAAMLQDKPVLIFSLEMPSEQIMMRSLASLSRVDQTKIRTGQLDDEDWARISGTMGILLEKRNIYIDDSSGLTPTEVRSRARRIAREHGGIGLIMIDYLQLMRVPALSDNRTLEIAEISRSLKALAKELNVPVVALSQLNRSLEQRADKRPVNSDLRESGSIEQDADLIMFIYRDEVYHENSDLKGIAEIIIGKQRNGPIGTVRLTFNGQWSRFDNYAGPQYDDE
GlmU, sequence (A7ZTU1 whole entry, looked up): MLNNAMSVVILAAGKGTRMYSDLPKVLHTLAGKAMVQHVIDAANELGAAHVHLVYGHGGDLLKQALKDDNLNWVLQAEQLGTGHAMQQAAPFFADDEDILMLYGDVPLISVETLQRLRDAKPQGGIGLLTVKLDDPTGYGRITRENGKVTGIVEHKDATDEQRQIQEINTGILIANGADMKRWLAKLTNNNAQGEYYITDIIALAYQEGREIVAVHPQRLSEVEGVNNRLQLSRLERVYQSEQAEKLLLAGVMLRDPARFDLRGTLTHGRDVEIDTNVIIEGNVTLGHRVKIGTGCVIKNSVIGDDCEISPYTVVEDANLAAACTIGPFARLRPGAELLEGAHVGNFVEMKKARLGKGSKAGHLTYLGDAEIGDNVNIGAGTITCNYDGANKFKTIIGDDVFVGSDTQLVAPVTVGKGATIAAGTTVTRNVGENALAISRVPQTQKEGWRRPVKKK
DNA ligase, sequence (B1XA82 whole entry): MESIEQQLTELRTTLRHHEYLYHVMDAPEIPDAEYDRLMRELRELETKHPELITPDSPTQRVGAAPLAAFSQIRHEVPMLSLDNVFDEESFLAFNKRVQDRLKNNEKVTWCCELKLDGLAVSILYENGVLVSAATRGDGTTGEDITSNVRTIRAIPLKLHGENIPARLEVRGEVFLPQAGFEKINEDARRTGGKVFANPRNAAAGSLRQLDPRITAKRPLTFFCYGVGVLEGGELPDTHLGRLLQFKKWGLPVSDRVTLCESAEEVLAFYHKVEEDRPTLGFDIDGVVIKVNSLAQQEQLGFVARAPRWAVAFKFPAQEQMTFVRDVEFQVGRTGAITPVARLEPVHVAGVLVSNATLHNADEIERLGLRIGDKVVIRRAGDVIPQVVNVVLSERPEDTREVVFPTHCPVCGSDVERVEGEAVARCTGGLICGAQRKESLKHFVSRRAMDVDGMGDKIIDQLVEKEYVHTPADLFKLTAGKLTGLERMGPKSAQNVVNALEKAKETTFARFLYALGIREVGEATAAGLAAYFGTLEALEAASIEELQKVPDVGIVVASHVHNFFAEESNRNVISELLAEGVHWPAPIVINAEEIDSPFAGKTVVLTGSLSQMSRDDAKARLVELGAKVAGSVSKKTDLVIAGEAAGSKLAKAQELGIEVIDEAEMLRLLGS
DNA polymerase, sequence (P10443 whole entry): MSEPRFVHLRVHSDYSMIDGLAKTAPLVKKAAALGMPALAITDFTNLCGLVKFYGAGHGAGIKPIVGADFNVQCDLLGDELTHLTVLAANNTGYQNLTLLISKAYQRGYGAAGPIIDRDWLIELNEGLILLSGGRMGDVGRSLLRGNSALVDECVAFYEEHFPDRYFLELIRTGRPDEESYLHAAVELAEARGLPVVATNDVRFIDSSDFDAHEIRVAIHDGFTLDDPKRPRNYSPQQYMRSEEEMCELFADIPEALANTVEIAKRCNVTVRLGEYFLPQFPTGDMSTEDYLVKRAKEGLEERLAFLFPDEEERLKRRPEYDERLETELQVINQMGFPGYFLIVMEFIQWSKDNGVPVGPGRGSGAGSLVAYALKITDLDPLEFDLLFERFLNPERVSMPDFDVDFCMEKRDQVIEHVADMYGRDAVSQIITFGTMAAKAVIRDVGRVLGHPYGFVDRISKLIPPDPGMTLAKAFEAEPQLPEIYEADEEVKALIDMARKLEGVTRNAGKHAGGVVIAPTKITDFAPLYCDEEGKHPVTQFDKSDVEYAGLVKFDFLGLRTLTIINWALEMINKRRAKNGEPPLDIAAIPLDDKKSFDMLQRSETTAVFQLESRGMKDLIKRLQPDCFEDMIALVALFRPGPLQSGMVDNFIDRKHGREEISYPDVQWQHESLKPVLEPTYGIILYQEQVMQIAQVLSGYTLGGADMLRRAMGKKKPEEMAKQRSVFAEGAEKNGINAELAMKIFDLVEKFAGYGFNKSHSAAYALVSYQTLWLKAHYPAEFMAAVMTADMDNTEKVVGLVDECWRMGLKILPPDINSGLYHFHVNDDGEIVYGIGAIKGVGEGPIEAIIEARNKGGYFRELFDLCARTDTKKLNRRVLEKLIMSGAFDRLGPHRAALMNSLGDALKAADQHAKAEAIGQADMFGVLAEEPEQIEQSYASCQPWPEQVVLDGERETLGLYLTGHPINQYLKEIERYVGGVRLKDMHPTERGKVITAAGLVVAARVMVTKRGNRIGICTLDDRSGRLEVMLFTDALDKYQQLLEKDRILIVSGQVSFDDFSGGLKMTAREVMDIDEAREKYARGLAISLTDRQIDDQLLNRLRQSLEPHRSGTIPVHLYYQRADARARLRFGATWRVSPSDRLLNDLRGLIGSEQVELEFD
MurA, sequence (Q3YX52 whole entry): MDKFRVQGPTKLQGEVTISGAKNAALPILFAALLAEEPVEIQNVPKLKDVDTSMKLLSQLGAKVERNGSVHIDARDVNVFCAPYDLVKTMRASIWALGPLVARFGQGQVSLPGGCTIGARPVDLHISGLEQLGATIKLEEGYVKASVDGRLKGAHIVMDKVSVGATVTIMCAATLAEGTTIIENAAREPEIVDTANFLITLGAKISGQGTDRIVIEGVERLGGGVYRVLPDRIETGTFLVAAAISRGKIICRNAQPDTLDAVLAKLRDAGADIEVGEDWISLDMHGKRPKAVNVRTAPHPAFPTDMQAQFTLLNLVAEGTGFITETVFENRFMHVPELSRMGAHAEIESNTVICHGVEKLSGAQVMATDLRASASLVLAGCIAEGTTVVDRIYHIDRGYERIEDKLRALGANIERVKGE
DNA primase, sequence (P0ABS7 whole entry): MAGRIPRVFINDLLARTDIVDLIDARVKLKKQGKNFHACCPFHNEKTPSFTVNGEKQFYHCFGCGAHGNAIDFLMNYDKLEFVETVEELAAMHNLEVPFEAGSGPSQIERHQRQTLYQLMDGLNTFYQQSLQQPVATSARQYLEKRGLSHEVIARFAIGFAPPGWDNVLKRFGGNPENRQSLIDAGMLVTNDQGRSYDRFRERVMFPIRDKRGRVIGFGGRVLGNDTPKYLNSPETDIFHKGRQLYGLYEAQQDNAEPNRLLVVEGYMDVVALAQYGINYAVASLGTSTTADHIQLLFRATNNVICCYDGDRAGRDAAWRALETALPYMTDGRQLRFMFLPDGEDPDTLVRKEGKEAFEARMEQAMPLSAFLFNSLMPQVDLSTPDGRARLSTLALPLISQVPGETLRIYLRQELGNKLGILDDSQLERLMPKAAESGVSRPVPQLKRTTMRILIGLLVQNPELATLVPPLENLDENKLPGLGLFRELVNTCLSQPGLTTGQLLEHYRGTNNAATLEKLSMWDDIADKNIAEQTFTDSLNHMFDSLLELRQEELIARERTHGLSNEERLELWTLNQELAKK

| Compound | relative enzymatic activity (DNA gyrase) | relative enzymatic activity (DNA helicase) | relative enzymatic activity (DNA ligase) | relative enzymatic activity (DNA polymerase) | relative enzymatic activity (DNA primase) | relative enzymatic activity (GlmU) | relative enzymatic activity (Guanlyate kinase) | relative enzymatic activity (MurA) | relative enzymatic activity (MurD) | relative enzymatic activity (MurF) | relative enzymatic activity (RNA polymerase) |
| --- | --- | --- | --- | --- | --- | --- | --- | --- | --- | --- | --- |
| NC(C(=O)NC1C(=O)N2C(C(=O)O)=C(Cl)CSC12)c1ccccc1 (stereo not given) | 1.09 ± 0.06 | 0.441 ± 0.046 | 1.07 ± 0.039 | 1.38 ± 0.51 | 0.74 ± 0.23 | 0.982 ± 0.015 | 1.04 ± 0.088 | 0.0755 ± 0.013 | 0.58 ± 0.4 | 0.945 ± 0.26 | 0.971 ± 0.085 |
| NC[C@H]1O[C@H](O[C@H]2[C@H](O)[C@@H](O[C@H]3O[C@H](CO)[C@@H](O)[C@H](N)[C@H]3O)[C@H](N)C[C@@H]2N)[C@H](N)C[C@@H]1O | 0.902 ± 0.18 | 0.378 ± 0.22 | 0.91 ± 0.034 | 1.19 ± 0.21 | 0.572 ± 0.14 | 1.02 ± 0.033 | 0.443 ± 0.1 | 0.747 ± 0.093 | 0.609 ± 0.42 | 0.956 ± 0.23 | 0.906 ± 0.048 |
| CO[C@@]12[C@@H]3N[C@@H]3CN1C1=C(C(=O)C(N)=C(C)C1=O)[C@@H]2COC(N)=O | 1.25 ± 0.4 | 0.689 ± 0.37 | 0.844 ± 0.031 | 1.17 ± 0.19 | 0.837 ± 0.014 | 0.979 ± 0.0078 | 0.861 ± 0.01 | 0.431 ± 0.072 | 0.615 ± 0.42 | 0.942 ± 0.24 | 0.82 ± 0.035 |
| CC(C)CCCC(=O)N[C@@H](CCNCS(=O)(=O)O)C(=O)N[C@H](C(=O)N[C@@H](CCNCS(=O)(=O)O)C(=O)N[C@H]1CCNC(=O)[C@H]([C@@H](C)O)NC(=O)[C@H](CCNCS(=O)(=O)O)NC(=O)[C@H](CCNCS(=O)(=O)O)NC(=O)[C@H](CC(C)C)NC(=O)[C@H](CC(C)C)NC(=O)[C@H](CCNCS(=O)(=O)O)NC1=O)[C@@H](C)O | 0.555 ± 0.027 | 0.608 ± 0.27 | 1.01 ± 0.41 | 1.14 ± 0.27 | 0.8249 ± 0.007 | 1.0459 ± 0.00074 | 0.666 ± 0.056 | 0.723 ± 0.12 | 0.585 ± 0.35 | 0.903 ± 0.13 | 0.813 ± 0.041 |
| CO/N=C(\C(=O)N[C@@H]1C(=O)N2C(C(=O)O)=C(CSC(=O)c3ccco3)CS[C@H]12)c1csc(N)n1 | 0.0013 ± 0.0018 | 0.049 ± 0.0096 | 0.817 ± 0.063 | 0.312 ± 0.026 | 0.533 ± 0.092 | 0.492 ± 0.17 | 0.778 ± 0.12 | 0.0403 ± 0.017 | 0.125 ± 0.094 | 0.82 ± 0.26 | 0.602 ± 0.68 |
| NC(=O)[C@@H]1C(=O)C[C@@H]2C[C@@H]3Cc4cccc(O)c4C(=O)[C@@H]3C(=O)[C@]2(O)C1=O | 1.02 ± 0.18 | 0.519 ± 0.062 | 0.963 ± 0.042 | 0.976 ± 0.11 | 0.822 ± 0.017 | 1.08 ± 0.021 | 0.796 ± 0.086 | 0.328 ± 0.11 | 0.62 ± 0.39 | 1.01 ± 0.2 | 0.715 ± 0.048 |
| O=C1C=CC(=O)N1 | 0.511 ± 0.14 | 0.616 ± 0.23 | 0.848 ± 0.071 | 1 ± 0.3 | 0.801 ± 0.014 | 0.973 ± 0.066 | 0.814 ± 0.18 | 0.171 ± 0.052 | 0.533 ± 0.5 | 0.951 ± 0.22 | 0.83 ± 0.2 |
| CN(C)c1ccc(O)c2c1C[C@H]1C[C@H]3[C@H](N(C)C)C(=O)C(C(N)=O)=C(O)[C@@]3(O)C(=O)[C@H]1C2=O | 0.655 ± 0.27 | 0.659 ± 0.38 | 0.8389 ± 0.0033 | 0.961 ± 0.2 | 0.669 ± 0.027 | 0.995 ± 0.035 | 0.701 ± 0.069 | 0.0752 ± 0.015 | 0.623 ± 0.42 | 0.96 ± 0.18 | 0.304 ± 0.052 |
| CC1(C)S[C@@H]2[C@H](NC(=O)[C@H](NC(=O)N3CCNC3=O)c3ccccc3)C(=O)N2[C@H]1C(=O)O | 0.794 ± 0.35 | 0.76 ± 0.44 | 0.934 ± 0.038 | 1.06 ± 0.04 | 0.864 ± 0.024 | 0.998 ± 0.033 | 0.935 ± 0.03 | 0.579 ± 0.11 | 0.583 ± 0.4 | 0.954 ± 0.23 | 0.869 ± 0.089 |
| CC[C@@H]1OC(=O)[C@H](C)[C@@H](O[C@H]2C[C@@](C)(OC)[C@@H](O)[C@H](C)O2)[C@H](C)[C@@H](O[C@@H]2O[C@H](C)C[C@H](N(C)C)[C@H]2O)[C@](C)(O)C[C@@H](C)/C(=N\OCOCCOC)[C@H](C)[C@@H](O)[C@]1(C)O | 0.682 ± 0.5 | 0.568 ± 0.081 | 0.8031 ± 0.0034 | 0.48 ± 0.67 | 0.8559 ± 0.0026 | 0.895 ± 0.076 | 0.922 ± 0.026 | 0.852 ± 0.19 | 0.583 ± 0.4 | 1.12 ± 0.015 | 0.884 ± 0.17 |
